# Data reported in the OligoGym collection.
# Biological target: TRAPPC2
# Experiment: pooled miR-30 sensor sort-seq; sequence = guide strand
# Conditions: shRNA
# Also: reference of the scale not given here.
row,Sequence,sensor-assay potency score (higher = more potent)
1,ATGAGCTATGAACTGGTTCAGA,-1.51
2,TTATTCCATCTTCTTGTCTTAT,-1.23
3,TATTCCATCTTCTTGTCTTATG,-1.41
4,TTTATTCCATCTTCTTGTCTTA,-0.31
5,TTTCTGTCAAATGCACTTGATC,-1.44
6,TATATAAATCATAAACATCAGT,-0.905
7,TGTCAAATGCACTTGATCGAAT,-0.613
8,TTGATCGAATAGGAGAATTGGG,-0.578
9,TCGTTGAACTTGTCCACAGTTT,-0.427
10,ATGCACTTGATCGAATAGGAGA,-1.42

# Biological target: TRIL
# Experiment: as above
# Conditions: shRNA
row,Sequence,sensor-assay potency score (higher = more potent)
1,TTGTACTGCAGGTCCAGCCGTC,-0.188
2,TTGGTTATGAAGTTGCCGCCGA,-0.156
3,TTGCCGTCTAGATCCAGCCGAT,-0.561
4,TACAGCTCTTCCAGCCGCGAGA,-1.34
5,AACTTGTTGAAGTCGCATGGGT,-0.301
6,TTGCAGCTGCTGGTCATCCAGG,-1.05
7,TTCTTGTGCAGGTCTAGGGACT,-1.42
8,TAGAAATCGCCCCTGCTGCTGG,-0.425
9,ATGAACTTGTTGAAGTCGCATG,-1.34
10,TTGACTAGACTCTCCAGGCCCT,-0.105
11,TTGCACAGAATGAACTTGTTGA,0.574
12,TAGGTGAGCACGTCGTGGGGGC,-0.151
